CIT2-GFP yeast = alters CIT2-GFP fluorescence in TOR pathway yeast screen | S. cerevisiae CIT2-GFP strain, flow cytometry, 3 h; 100 means same as DMSO wells | GFP response vs DMSO, % at 10 µM | 320,000 tested, 0.065% active | AID 2029;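 active = GFP response relative to DMSO above a set limit, near the screen mean plus 3 SD, cut at about 150% in these data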;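 note: ratio of well median GFP fluorescence to mean of DMSO wells on the plate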
LAP4 TOR yeast = yeast TOR pathway LAP4-GFP modulation; S. cerevisiae LAP4-GFP multiplex, flow cytometry GFP, 3 h; median GFP as percent of DMSO wells; AID 2023; GFP response vs DMSO, % at 10 µM; 320,000 tested, 0.34% active;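 active = GFP response vs DMSO above a set limit, about the screen mean plus 3 SD, cut at about 150% in these data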
AGP1 TOR yeast = yeast TOR pathway AGP1-GFP modulation; AID 2066; 320,000 tested, 0.02% active; S. cerevisiae AGP1-GFP multiplex flow cytometry, 3 h; GFP as percent of DMSO wells; GFP response vs DMSO, % at 10 µM;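 active = GFP response relative to DMSO above a set limit, near screen average plus 3 SD, cut at about 150% in these data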;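 note: median GFP channel fluorescence of the gated AGP1 strain per well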
RPL19A TOR yeast = alters RPL19A-GFP fluorescence in TOR pathway yeast screen; 330,000 tested, 0.3% active; S. cerevisiae RPL19A-GFP strain, flow cytometry, 3 h; stronger effect = lower value; AID 2025; percent response vs DMSO, % at 10 µM;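 active = percent response vs DMSO below 50%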;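 note: median channel GFP fluorescence of the barcoded RPL19A-GFP strain; ratio of sample median GFP to plate DMSO average so 100% = DMSO; lower means less RPL19A-GFP as with rapamycin TOR inhibition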
MEP2 TOR yeast = alters MEP2-GFP fluorescence in TOR pathway yeast screen; S. cerevisiae MEP2-GFP strain, flow cytometry GFP, 3 h; 100% = DMSO control level; GFP response vs DMSO, % at 10 µM; 330,000 tested, 0.51% active; AID 2016;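 active = GFP response versus DMSO above a set limit, roughly screen mean plus 3 SD, cut at about 180% in these data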;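 note: median GFP fluorescence of the barcode-gated MEP2-GFP cells per well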
LAP4 cherry2 = second confirmation of modulators of TOR reporter LAP4-GFP in yeast | shares compounds with LAP4 TOR yeast | S. cerevisiae LAP4-GFP strain, flow cytometry GFP, 3 h | GFP response vs DMSO, % at 10 µM | 590 tested, 20% active | AID 2621;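 active = GFP signal as percent of the solvent control above about 150%, meaning raised reporter expression, limit read from the data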;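 note: ratio of well median GFP fluorescence to plate DMSO mean so 100% = DMSO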
MEP2-GFP pick2 = yeast MEP2-GFP modulation, second cherry pick; 590 tested, 10% active; S. cerevisiae MEP2-GFP strain, flow cytometry GFP, 3 h; GFP response vs DMSO, % at 10 µM; shares compounds with LAP4 TOR yeast;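 active = GFP signal above 150% of the solvent control wells, that is a rise of more than half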;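 note: median channel GFP fluorescence of all gated yeast cells per well; ratio of median GFP to plate DMSO average so 100% = DMSO level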
RPL19A-GFP pick2 = second confirmation of modulators of TOR reporter RPL19A-GFP in yeast | shares compounds with LAP4 TOR yeast | GFP response vs DMSO, % at 10 µM | S. cerevisiae RPL19A-GFP strain, flow cytometry GFP, 3 h; stronger effect = lower value; 100% means same as DMSO wells | AID 2623 | 590 tested, 3% active;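 active = under 65% GFP response relative to DMSO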;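 note: median GFP channel fluorescence per well over the all cells gate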
CIT2 GFP CP2 = second confirmation of modulators of TOR reporter CIT2-GFP in yeast; shares compounds with LAP4 TOR yeast; S. cerevisiae CIT2-GFP strain, flow cytometry GFP, 3 h; DMSO control wells read 100%; GFP response vs DMSO, % at 10 µM; 590 tested, 8% active; AID 2624;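 active = GFP response vs DMSO above about 150%, limit read from the data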;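 note: median green fluorescence per well over all gated yeast cells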
AGP1 GFP CP2 = second confirmation of modulators of TOR reporter AGP1-GFP in yeast | 590 tested, under 10 active | S. cerevisiae AGP1-GFP strain, flow cytometry GFP, 3 h | percent response vs DMSO, % at 10 µM | shares compounds with LAP4 TOR yeast;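 active = over 150 percent of DMSO response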;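 note: median GFP channel fluorescence over all cells without mother daughter split; sample median GFP divided by mean DMSO control so 100% equals DMSO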
Yeast autofluor = counter-screen for compound autofluorescence in yeast s288c cells; shares compounds with LAP4 TOR yeast; S. cerevisiae s288c, 520 nm autofluorescence, flow cytometry, 3 h; stronger effect = higher value; zero means same as solvent-only cells; fluorescence change (kMESF span) at 33 µM; 610 tested, under 10 active; AID 2757;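 active = fluorescence span over the dose series, or activity score, above about 33, limit read from the data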
* marks the source's active call; other numbers are inactive results. Only some compounds are listed: those with a hit (about 0.92% of all), similar ones and a draw of the others.

COC(=O)c1ccc(/C=N/NC(=O)CC(=O)NC2CCCCC2)cc1 was read as CIT2-GFP yeast 91, LAP4 TOR yeast 103, AGP1 TOR yeast 95, RPL19A TOR yeast 95 and MEP2 TOR yeast 94.
COc1ccc(CCNC2=C(Cl)C(=O)N(CCc3ccccc3)C2=O)cc1OC was read as CIT2-GFP yeast 90, LAP4 TOR yeast 109, AGP1 TOR yeast 97, RPL19A TOR yeast 98, MEP2 TOR yeast 112 and Yeast autofluor 0.
`COc1ccc(N2C(=O)C(Cl)=C(Oc3cccc(OC)c3)C2=O)cc1` gave CIT2-GFP yeast 102, LAP4 TOR yeast 198*, AGP1 TOR yeast 75, RPL19A TOR yeast 71, MEP2 TOR yeast 83 and Yeast autofluor 1.1.
For O=C(Nc1nnc(-c2ccc(F)cc2)o1)c1cc(Cl)sc1Cl the results were CIT2-GFP yeast 102, LAP4 TOR yeast 164*, AGP1 TOR yeast 115, RPL19A TOR yeast 98, MEP2 TOR yeast 118, LAP4 cherry2 167*, MEP2-GFP pick2 121, RPL19A-GFP pick2 112, CIT2 GFP CP2 139, AGP1 GFP CP2 104 and Yeast autofluor 0.7.
For CCN1C/C(=C/c2cccs2)c2nc3ccccc3c(C(=O)O)c2C1 the results were CIT2-GFP yeast 95, LAP4 TOR yeast 104, AGP1 TOR yeast 97, RPL19A TOR yeast 92 and MEP2 TOR yeast 149.
COc1ccccc1C(=O)NNC(=S)NC(=O)c1cccs1 was read as CIT2-GFP yeast 122, LAP4 TOR yeast 186*, AGP1 TOR yeast 126, RPL19A TOR yeast 125, MEP2 TOR yeast 108 and Yeast autofluor 0.2.
`O=C(c1ccc(N2CCN(C(=O)c3ccc(F)c(F)c3)CC2)cc1)c1cccc(F)c1` gave CIT2-GFP yeast 114, LAP4 TOR yeast 130, AGP1 TOR yeast 106, RPL19A TOR yeast 110 and MEP2 TOR yeast 105.
For CCN(CC)c1ccc(NC(=O)c2ccc3c(c2)OCO3)c(C)c1 the results were CIT2-GFP yeast 103, LAP4 TOR yeast 92, AGP1 TOR yeast 100, RPL19A TOR yeast 105 and MEP2 TOR yeast 105.
`COc1cc(C(=O)COC(=O)c2ccco2)cc(OC)c1OC` gave CIT2-GFP yeast 77, LAP4 TOR yeast 186*, AGP1 TOR yeast 110, RPL19A TOR yeast 76, MEP2 TOR yeast 105, LAP4 cherry2 102, MEP2-GFP pick2 105, RPL19A-GFP pick2 99, CIT2 GFP CP2 104 and AGP1 GFP CP2 102.
CCOC(=O)c1cc(CC)sc1NC(=O)CN1CCN(C(=O)c2ccco2)CC1 was read as CIT2-GFP yeast 88, LAP4 TOR yeast 87, AGP1 TOR yeast 94, RPL19A TOR yeast 97 and MEP2 TOR yeast 85.
Screening Cc1cccc(N2CCN(C(=O)c3nn(C)c4c3CS(=O)(=O)c3ccccc3-4)CC2)c1C returned CIT2-GFP yeast 94, LAP4 TOR yeast 109, AGP1 TOR yeast 96, RPL19A TOR yeast 95 and MEP2 TOR yeast 99.
Screening COc1ccc(CCNC(=S)N2CCN(S(=O)(=O)c3ccccc3F)CC2)cc1 returned CIT2-GFP yeast 93, LAP4 TOR yeast 104, AGP1 TOR yeast 97, RPL19A TOR yeast 99 and MEP2 TOR yeast 99.
`CC(=O)Oc1cccc(N2C(=O)c3cccc4c([N+](=O)[O-])ccc(c34)C2=O)c1` gave CIT2-GFP yeast 133, LAP4 TOR yeast 178*, AGP1 TOR yeast 79, RPL19A TOR yeast 112, MEP2 TOR yeast 227*, LAP4 cherry2 177*, MEP2-GFP pick2 281*, RPL19A-GFP pick2 114, CIT2 GFP CP2 225*, AGP1 GFP CP2 111 and Yeast autofluor 6.1.
Screening Cc1cccc(N=C2NC(=O)/C(=C/C=C/c3ccco3)S2)c1C returned CIT2-GFP yeast 112, LAP4 TOR yeast 162*, AGP1 TOR yeast 91, RPL19A TOR yeast 96, MEP2 TOR yeast 100, LAP4 cherry2 190*, MEP2-GFP pick2 122, RPL19A-GFP pick2 112, CIT2 GFP CP2 118, AGP1 GFP CP2 98 and Yeast autofluor 3.4.
`O=c1oc(-c2ccco2)nc2ccccc12` gave CIT2-GFP yeast 93, LAP4 TOR yeast 121, AGP1 TOR yeast 92, RPL19A TOR yeast 94 and MEP2 TOR yeast 100.
`CC(=O)NCc1ccc(C(=O)COC(=O)COc2ccc(Cl)c(C)c2)s1` gave CIT2-GFP yeast 93, LAP4 TOR yeast 112, AGP1 TOR yeast 105, RPL19A TOR yeast 97 and MEP2 TOR yeast 100.
Cc1ccc(C)c(N2C(=N)S/C(=C\c3ccc(-c4ccccc4C(=O)O)o3)C2=O)c1 was read as CIT2-GFP yeast 103, LAP4 TOR yeast 110, AGP1 TOR yeast 102, RPL19A TOR yeast 99 and MEP2 TOR yeast 108.
O=[N+]([O-])c1c(Nc2ccccn2)cc(Cl)c2nonc12 was read as CIT2-GFP yeast 456*, LAP4 TOR yeast 674*, AGP1 TOR yeast 134, RPL19A TOR yeast 162, MEP2 TOR yeast 951* and Yeast autofluor 37*.
`Cc1ccc(SCC(=O)NNC(=O)CCS(=O)(=O)c2ccc(C)cc2)cc1` gave CIT2-GFP yeast 87, LAP4 TOR yeast 219*, AGP1 TOR yeast 115, RPL19A TOR yeast 76, MEP2 TOR yeast 109, LAP4 cherry2 105, MEP2-GFP pick2 101, RPL19A-GFP pick2 99, CIT2 GFP CP2 103 and AGP1 GFP CP2 99.

Source: PubChem BioAssay
